Experimental data taken from PubChem BioAssay AID1159580 (chemical genetic matrix, 2015).
Values joined by “and” are separate entries in the source; they are usually repeats but may differ in a detail not shown here. Identical values can stand only once. Out of some 5,500 compounds screened, about 2,000 (36%) were called active. Another 18% or so got no clear call; they are omitted. No stated cut-off is given here; in the data, active means normalized growth mostly below about 0.91 (no sharp cut-off); inconclusive means no clear call, values can overlap the other calls; inactive means mostly above about 0.92. The list shows a part of the results. More than one record can exist for a structure, and the calls need not agree.

Assay: chemical genetic growth profiling, strain panel (AID 1159580);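 further: tested at 20 µM; growth read once vehicle control cultures reached saturation at 30 °C; 1 = growth at the plate median or of vehicle wells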
Settings: growth OD

Measured: normalized growth

O=C1CCc2cc(OCCCCc3nnnn3C3CCCCC3)ccc2N1
inactive: S. cerevisiae deletion strains, locus YKL009W, strain mrt4, stronger effect = lower value 1 | S. cerevisiae deletion strains, locus YKL068W, stronger effect = lower value 1 | S. cerevisiae deletion strains, locus YKL085W, strain MDH1 (second series), stronger effect = lower value 1.01 | S. cerevisiae deletion strains, locus YKL085W, strain MDH1, stronger effect = lower value 1.01 | S. cerevisiae deletion strains, locus YKL160W, strain elf1, stronger effect = lower value 0.987 | S. cerevisiae deletion strains, locus YKL190W, strain CNB1, stronger effect = lower value 1.01 | S. cerevisiae deletion strains, locus YKR001C, strain vps1, stronger effect = lower value 0.993 | S. cerevisiae deletion strains, locus YKR026C, strain gcn3, stronger effect = lower value 0.979 | S. cerevisiae deletion strains, locus YKR091W, strain srl3, stronger effect = lower value 0.99 | S. cerevisiae deletion strains, locus YLL001W, strain dnm1, stronger effect = lower value 0.984 | S. cerevisiae deletion strains, locus YLL026W, stronger effect = lower value 0.993 | S. cerevisiae deletion strains, locus YLL041C, strain sdh2, stronger effect = lower value 0.991 | S. cerevisiae deletion strains, locus YLR027C, strain aat2, stronger effect = lower value 0.978 | S. cerevisiae deletion strains, locus YLR039C, strain RIC1, stronger effect = lower value 0.972 | S. cerevisiae deletion strains, locus YLR058C, strain SHM2, stronger effect = lower value 1.01 | S. cerevisiae deletion strains, locus YLR102C, strain apc9, stronger effect = lower value 0.999 | S. cerevisiae deletion strains, locus YLR113W, strain HOG1, stronger effect = lower value 0.983 | S. cerevisiae deletion strains, locus YLR221C, strain rsa3, stronger effect = lower value 0.984 | S. cerevisiae deletion strains, locus YLR258W, strain gsy2, stronger effect = lower value 0.986 | S. cerevisiae deletion strains, locus YLR262C, strain YPT6 (second series), stronger effect = lower value 0.876 | S. cerevisiae deletion strains, locus YLR262C, strain YPT6, stronger effect = lower value 0.998 | S. cerevisiae deletion strains, locus YLR268W, strain sec22, stronger effect = lower value 0.999 | S. cerevisiae deletion strains, locus YLR320W, strain mms22, stronger effect = lower value 0.976 | S. cerevisiae deletion strains, locus YLR330W, strain CHS5, stronger effect = lower value 1.01 | S. cerevisiae deletion strains, locus YLR342W, strain FKS1 (second series), stronger effect = lower value 0.987 | S. cerevisiae deletion strains, locus YLR342W, strain FKS1, stronger effect = lower value 0.985 | S. cerevisiae deletion strains, locus YLR357W, strain rsc2, stronger effect = lower value 0.956 | S. cerevisiae deletion strains, locus YLR370C, strain arc18, stronger effect = lower value 0.99 | S. cerevisiae deletion strains, locus YLR371W, strain rom2, stronger effect = lower value 0.995 | S. cerevisiae deletion strains, locus YLR384C, strain iki3, stronger effect = lower value 0.972 | S. cerevisiae deletion strains, locus YLR418C, strain cdc73, stronger effect = lower value 1 | S. cerevisiae deletion strains, locus YML016C, strain PPZ1, stronger effect = lower value 1.01 | S. cerevisiae deletion strains, locus YML032C, strain rad52, stronger effect = lower value 1.02 | S. cerevisiae deletion strains, locus YML120C, strain ndi1, stronger effect = lower value 0.994 | S. cerevisiae deletion strains, locus YML124C, strain tub3, stronger effect = lower value 0.992 | S. cerevisiae deletion strains, locus YMR058W, strain fet3, stronger effect = lower value 1 | S. cerevisiae deletion strains, locus YMR078C, strain ctf18, stronger effect = lower value 0.998 | S. cerevisiae deletion strains, locus YMR125W, strain sto1, stronger effect = lower value 0.999 | S. cerevisiae deletion strains, locus YMR129W, stronger effect = lower value 0.985 | S. cerevisiae deletion strains, locus YMR205C, strain PFK2, stronger effect = lower value 0.989 | S. cerevisiae deletion strains, locus YMR223W, strain ubp8, stronger effect = lower value 0.991 | S. cerevisiae deletion strains, locus YMR231W, strain pep5, stronger effect = lower value 0.996 | S. cerevisiae deletion strains, locus YMR307W, strain GAS1, stronger effect = lower value 0.946 and 0.993 | S. cerevisiae deletion strains, locus YNL067W, strain RPL9B, stronger effect = lower value 1.03 | S. cerevisiae deletion strains, locus YNL071W, strain lat1, stronger effect = lower value 1 | S. cerevisiae deletion strains, locus YNL128W, strain TEP1, stronger effect = lower value 1.01 | S. cerevisiae deletion strains, locus YNL153C, strain GIM3, stronger effect = lower value 1.01 | S. cerevisiae deletion strains, locus YNL175C, strain NOP13, stronger effect = lower value 1.03 | S. cerevisiae deletion strains, locus YNL183C, strain NPR1, stronger effect = lower value 0.966 | S. cerevisiae deletion strains, locus YNL197C, strain WHI3, stronger effect = lower value 1.01 | S. cerevisiae deletion strains, locus YNL209W, strain ssb2, stronger effect = lower value 0.998 | S. cerevisiae deletion strains, locus YNL224C, strain SQS1, stronger effect = lower value 1 | S. cerevisiae deletion strains, locus YNL233W, strain BNI4, stronger effect = lower value 1.01 | S. cerevisiae deletion strains, locus YNL248C, strain rpa49, stronger effect = lower value 0.999 | S. cerevisiae deletion strains, locus YNL250W, strain rad50, stronger effect = lower value 0.992 | S. cerevisiae deletion strains, locus YNL271C, strain bni1, stronger effect = lower value 1 | S. cerevisiae deletion strains, locus YNL298W, strain CLA4, stronger effect = lower value 1 | S. cerevisiae deletion strains, locus YNL307C, strain MCK1, stronger effect = lower value 0.982 | S. cerevisiae deletion strains, locus YNL322C, strain KRE1 (second series), stronger effect = lower value 0.988 | S. cerevisiae deletion strains, locus YNL322C, strain KRE1, stronger effect = lower value 1.01 | S. cerevisiae deletion strains, locus YNR049C, strain mso1, stronger effect = lower value 0.998 | S. cerevisiae deletion strains, locus YNR052C, strain pop2, stronger effect = lower value 1 | S. cerevisiae deletion strains, locus YOL006C, strain TOP1, stronger effect = lower value 1.01 | S. cerevisiae deletion strains, locus YOL012C, strain htz1 1.15 | S. cerevisiae deletion strains, locus YOL147C, strain pex11, stronger effect = lower value 0.991 | S. cerevisiae deletion strains, locus YOR001W, strain rrp6, stronger effect = lower value 0.992 | S. cerevisiae deletion strains, locus YOR061W, strain CKA2, stronger effect = lower value 1 | S. cerevisiae deletion strains, locus YOR069W, strain VPS5, stronger effect = lower value 1 | S. cerevisiae deletion strains, locus YOR070C, strain gyp1, stronger effect = lower value 0.995 | S. cerevisiae deletion strains, locus YOR080W, strain dia2, stronger effect = lower value 0.984 | S. cerevisiae deletion strains, locus YOR083W, strain WHI5 (second series), stronger effect = lower value 0.993 | S. cerevisiae deletion strains, locus YOR083W, strain WHI5, stronger effect = lower value 0.987 | S. cerevisiae deletion strains, locus YOR106W, strain vam3, stronger effect = lower value 0.977 | S. cerevisiae deletion strains, locus YOR136W, strain idh2, stronger effect = lower value 0.983 | S. cerevisiae deletion strains, locus YOR144C, strain elg1, stronger effect = lower value 0.995 | S. cerevisiae deletion strains, locus YOR184W, strain ser1, stronger effect = lower value 1.02 | S. cerevisiae deletion strains, locus YOR231W, strain MKK1, stronger effect = lower value 0.974 | S. cerevisiae deletion strains, locus YOR265W, strain rbl2, stronger effect = lower value 0.987 | S. cerevisiae deletion strains, locus YOR270C, strain vph1, stronger effect = lower value 0.991 | S. cerevisiae deletion strains, locus YOR290C, strain snf2, stronger effect = lower value 1 | S. cerevisiae deletion strains, locus YOR316C, strain cot1, stronger effect = lower value 1 | S. cerevisiae deletion strains, locus YPL051W, strain arl3, stronger effect = lower value 0.983 | S. cerevisiae deletion strains, locus YPL055C, strain LGE1, stronger effect = lower value 1.06 | S. cerevisiae deletion strains, locus YPL078C, strain atp4, stronger effect = lower value 0.977 | S. cerevisiae deletion strains, locus YPL106C, strain sse1, stronger effect = lower value 1.01 | S. cerevisiae deletion strains, locus YPL240C, strain hsp82, stronger effect = lower value 0.982 | S. cerevisiae deletion strains, locus YPL241C, strain CIN2, stronger effect = lower value 1 | S. cerevisiae deletion strains, locus YPL256C, strain CLN2, stronger effect = lower value 0.985 | S. cerevisiae deletion strains, locus YPR119W, strain clb2, stronger effect = lower value 0.998 | S. cerevisiae deletion strains, locus YPR141C, strain kar3, stronger effect = lower value 1 | S. cerevisiae deletion strains, locus YPR163C, strain tif3, stronger effect = lower value 0.978 | S. cerevisiae deletion strains, locus YPR167C, strain met16, stronger effect = lower value 0.996 | S. cerevisiae deletion strains, strain wtn01, stronger effect = lower value 1.01 | S. cerevisiae strains, strain wild type, stronger effect = lower value 1.01
1.01 (inactive) and 0.0868 (active): S. cerevisiae deletion strains, locus YMR263W, strain SAP30, stronger effect = lower value
